The structures appear in SMILES notation. Compounds without any hit were thinned out: in the full panel of roughly 79,000, 15% have a hit. Unmarked numbers belong to inactive results. Active and inactive are the calls of the source. No stated cut-off is given here; in the data, active means growth inhibition above about 70%; inactive means the rest.

The nature of assay [1]: NCI Yeast Anticancer Drug Screen. Data for the rad50 strain (AID 155).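 Further: 0% = growth of vehicle-only cultures of the same strain.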 To be noted: S. cerevisiae rad50 strain growth inhibition, active compounds read high. An outline of the steps:
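Compounds were tested on a yeast strain with an engineered DNA damage repair alteration; the reported value is growth inhibition normalised to vehicle treatment.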

A short description of assay [2]: NCI Yeast Anticancer Drug Screen. Data for the mec2-1 strain (AID 157). The note with it: S. cerevisiae mec2-1 strain, active compounds read high. In short, it runs like this: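 Cells of the genetically defined mec2-1 yeast strain are incubated with test compound. Inhibition of growth is calculated against vehicle-treated controls.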
A short description of assay [3]: NCI Yeast Anticancer Drug Screen. Data for the sgs1 mgt1 strain (AID 161).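 Further: 0% = growth of cultures given vehicle only.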 To be noted: S. cerevisiae sgs1 mgt1 strain, active compounds read high. In short, it runs like this:
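Mutant yeast exposed to compound; growth scored against vehicle-only wells.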

The nature of assay [4]: NCI Yeast Anticancer Drug Screen. Data for the cln2 rad14 strain (AID 165).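 Further: 0% = growth equal to vehicle treated cultures.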 The note with it: S. cerevisiae cln2 rad14 strain, active compounds read high. An outline of the steps:
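The screen exposed genetically defined yeast (cln2 rad14) to test compounds and scored growth inhibition relative to vehicle-treated controls.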

Assay [5] in a line: NCI Yeast Anticancer Drug Screen. Data for the bub3 strain (AID 167). To be noted: S. cerevisiae bub3 mutant strain, active compounds read high. In short, it runs like this: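 Growth of a checkpoint-deficient yeast mutant is measured after compound exposure. Values represent inhibition relative to vehicle.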
Assay [6] can be described thus: NCI Yeast Anticancer Drug Screen. Data for the mlh1 rad18 strain (AID 175). The note with it: S. cerevisiae mlh1 rad18 strain growth inhibition, active compounds read high. In short, it runs like this: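 Compound-treated yeast growth, normalised to vehicle controls. Strain bears defined DNA repair mutations.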
The mark [7] stands for this setting: at 5.0 µM (retest, dose inferred, filed as 0.5).
[8] abbreviates: at 50.0 µM (retest, dose inferred, filed as 5.0).

With `N#CCC1CC(=O)c2[nH]c3ccccc3c2C1` (stereo not given), the growth inhibition in assay [1] (setting [7]) is -157%; in assay [1] (setting [8]), -137%; in assay [1] (at 50.0 µM), 8.85%; in assay [2] (setting [7]) it was -49%; in assay [2] (setting [8]) it was -54%; in assay [2] (at 50.0 µM) it was 7.7%. The growth inhibition is -64% in assay [3] (setting [7]); -63% in assay [3] (setting [8]); 10% in assay [3] (at 50.0 µM); -54% in assay [4] (setting [7]); -74% in assay [4] (setting [8]); 28% in assay [4] (at 50.0 µM). The growth inhibition in assay [5] (setting [7]) is -62%; in assay [5] (setting [8]), -70%; in assay [5] (at 50.0 µM), -15.9%; in assay [6] (setting [7]), -123%; in assay [6] (setting [8]), -121%; in assay [6] (at 50.0 µM) it was 10.4%.

With `NC(CCC(=O)NC(CS(=O)(=O)O)C(=O)O)C(=O)O` (stereo not given), the growth inhibition is 1% in assay [1] (setting [7]); 6% in assay [1] (setting [8]); 13.2% in assay [1] (at 50.0 µM); 3% in assay [2] (setting [7]); 2% in assay [2] (setting [8]); 12.8% in assay [2] (at 50.0 µM). The growth inhibition was 3% in assay [3] (setting [7]); 5% in assay [3] (setting [8]); 79.7% (active) in assay [3] (at 50.0 µM); 3% in assay [4] (setting [7]); 4% in assay [4] (setting [8]); 93.5% (active) in assay [4] (at 50.0 µM). Further, the growth inhibition was -3% in assay [5] (setting [7]); -6% in assay [5] (setting [8]); 13.4% in assay [5] (at 50.0 µM); -3% in assay [6] (setting [7]); -2% in assay [6] (setting [8]); 85.9% (active) in assay [6] (at 50.0 µM).

For the molecule `CN(C)CC(CN(C)C)C(=O)c1ccc(Oc2ccc(Cl)c(Cl)c2)cc1`, the growth inhibition was 18% in assay [1] (setting [7]); 96% (active) in assay [1] (setting [8]); 93.9% (active) in assay [1] (at 50.0 µM); 8% in assay [2] (setting [7]); 97% (active) in assay [2] (setting [8]); 96.8% (active) in assay [2] (at 50.0 µM). In addition, the growth inhibition in assay [3] (setting [7]) is 29%; in assay [3] (setting [8]), 98% (active); in assay [3] (at 50.0 µM), 96.7% (active); in assay [4] (setting [7]), 4%; in assay [4] (setting [8]) it was 95% (active); in assay [4] (at 50.0 µM), 93.5% (active). The growth inhibition was 6% in assay [5] (setting [7]); 98% (active) in assay [5] (setting [8]); 94.8% (active) in assay [5] (at 50.0 µM); 21% in assay [6] (setting [7]); 96% (active) in assay [6] (setting [8]); 96.3% (active) in assay [6] (at 50.0 µM).

Take `CC(C)(CN1CCCCC1)C(=O)CC(SCCS(=O)(=O)O)c1ccc(Cl)cc1` (stereo not given): the growth inhibition is 16% in assay [1] (setting [7]); 88% (active) in assay [1] (setting [8]); 19.2% in assay [1] (at 50.0 µM); -4% in assay [2] (setting [7]); 91% (active) in assay [2] (setting [8]); 3.7% in assay [2] (at 50.0 µM). The growth inhibition in assay [3] (setting [7]) is -9%; in assay [3] (setting [8]), 85% (active); in assay [3] (at 50.0 µM), 39.1%; in assay [4] (setting [7]), -1%; in assay [4] (setting [8]), 91% (active); in assay [4] (at 50.0 µM), 55.7%. Also, the growth inhibition in assay [5] (setting [7]) was -13%; in assay [5] (setting [8]), 97% (active); in assay [5] (at 50.0 µM), 25.6%; in assay [6] (setting [7]) it was 1%; in assay [6] (setting [8]), 89% (active); in assay [6] (at 50.0 µM), 11.1%.

In the case of `N#[N+]c1ccc2c(S(=O)(=O)Oc3ccc(C(=O)c4ccccc4)c(OS(=O)(=O)c4cccc5c([O-])c([N+]#N)ccc45)c3)cccc2c1[O-]`, the growth inhibition was -10% in assay [1] (setting [7]); 46% in assay [1] (setting [8]); 82.5% (active) in assay [1] (at 50.0 µM); -7% in assay [2] (setting [7]); 33% in assay [2] (setting [8]); 85.3% (active) in assay [2] (at 50.0 µM). Moreover, the growth inhibition in assay [3] (setting [7]) is 1%; in assay [3] (setting [8]), 59%; in assay [3] (at 50.0 µM), 77.2% (active); in assay [4] (setting [7]), 36%; in assay [4] (setting [8]), 45%; in assay [4] (at 50.0 µM) it was 84% (active). For the same molecule, the growth inhibition is -3% in assay [5] (setting [7]); 31% in assay [5] (setting [8]); 77.1% (active) in assay [5] (at 50.0 µM); -13% in assay [6] (setting [7]); 4% in assay [6] (setting [8]); 72.7% (active) in assay [6] (at 50.0 µM).

For `CCOC(=O)c1csc(/C=C/c2cc(OC)c(OC)c(OC)c2)n1`, the growth inhibition in assay [1] (setting [7]) is 0%; in assay [1] (setting [8]) it was 3%; in assay [1] (at 50.0 µM), -1.2%; in assay [2] (setting [7]) it was -1%; in assay [2] (setting [8]), 1%; in assay [2] (at 50.0 µM) it was 0.9%. The growth inhibition in assay [3] (setting [7]) was -2%; in assay [3] (setting [8]), 41%; in assay [3] (at 50.0 µM) it was 46.4%; in assay [4] (setting [7]), -4%; in assay [4] (setting [8]), -3%; in assay [4] (at 50.0 µM) it was -19.5%. The growth inhibition was 1% in assay [5] (setting [7]); 6% in assay [5] (setting [8]); 11.9% in assay [5] (at 50.0 µM); -2% in assay [6] (setting [7]); 3% in assay [6] (setting [8]); -8.1% in assay [6] (at 50.0 µM).

For the molecule `COc1ccc2c(c1)[n+]([O-])c(-c1ccccc1)c(N)[n+]2[O-]`, the growth inhibition in assay [1] (setting [7]) was 47%; in assay [1] (setting [8]), 98% (active); in assay [1] (at 50.0 µM) it was 99.2% (active); in assay [2] (setting [7]) it was 40%; in assay [2] (setting [8]) it was 99% (active); in assay [2] (at 50.0 µM) it was 99.3% (active). For the same molecule, the growth inhibition in assay [3] (setting [7]) was 73% (active); in assay [3] (setting [8]), 97% (active); in assay [3] (at 50.0 µM), 99.2% (active); in assay [4] (setting [7]), 67%; in assay [4] (setting [8]) it was 98% (active); in assay [4] (at 50.0 µM) it was 98.8% (active). Also, the growth inhibition is 87% (active) in assay [5] (setting [7]); 99% (active) in assay [5] (setting [8]); 99.2% (active) in assay [5] (at 50.0 µM); 82% (active) in assay [6] (setting [7]); 99% (active) in assay [6] (setting [8]); 99% (active) in assay [6] (at 50.0 µM).

Consider `COc1ccc2c(c1)CC[C@@H]1[C@@H]2CC[C@]2(C)/C(=N/OCCN3CCCCC3)CC[C@@H]12`, for which the growth inhibition in assay [1] (setting [7]) was 60%; in assay [1] (setting [8]), 97% (active); in assay [1] (at 50.0 µM), 76.3% (active); in assay [2] (setting [7]), 56%; in assay [2] (setting [8]), 98% (active); in assay [2] (at 50.0 µM) it was 71.2% (active). The growth inhibition in assay [3] (setting [7]) was 33%; in assay [3] (setting [8]), 97% (active); in assay [3] (at 50.0 µM) it was 86.8% (active); in assay [4] (setting [7]), 20%; in assay [4] (setting [8]) it was 96% (active); in assay [4] (at 50.0 µM), 78.7% (active). Further, the growth inhibition is 33% in assay [5] (setting [7]); 98% (active) in assay [5] (setting [8]); 79.8% (active) in assay [5] (at 50.0 µM); 80% (active) in assay [6] (setting [7]); 98% (active) in assay [6] (setting [8]); 83% (active) in assay [6] (at 50.0 µM).

`COc1ccc(/C=C/c2c[n+]([O-])ccc2[N+](=O)[O-])cc1`: the growth inhibition in assay [1] (setting [7]) was 14%; in assay [1] (setting [8]) it was 95% (active); in assay [1] (at 50.0 µM) it was 77% (active); in assay [2] (setting [7]) it was 18%; in assay [2] (setting [8]), 97% (active); in assay [2] (at 50.0 µM), 72.2% (active). Also, the growth inhibition in assay [3] (setting [7]) is 37%; in assay [3] (setting [8]), 96% (active); in assay [3] (at 50.0 µM), 63.9%; in assay [4] (setting [7]), 12%; in assay [4] (setting [8]) it was 95% (active); in assay [4] (at 50.0 µM) it was 38.4%. The growth inhibition in assay [5] (setting [7]) is 9%; in assay [5] (setting [8]) it was 97% (active); in assay [5] (at 50.0 µM), 9.35%; in assay [6] (setting [7]), 46%; in assay [6] (setting [8]), 96% (active); in assay [6] (at 50.0 µM), 98% (active).

In the case of `CCCCCCCCCCCCCCCCCO`, the growth inhibition in assay [1] (setting [7]) is -4%; in assay [1] (setting [8]), 6%; in assay [1] (at 50.0 µM), 71% (active); in assay [2] (setting [7]) it was -3%; in assay [2] (setting [8]), -7%; in assay [2] (at 50.0 µM), 63.3%. The growth inhibition in assay [3] (setting [7]) was -3%; in assay [3] (setting [8]), 7%; in assay [3] (at 50.0 µM), 50%; in assay [4] (setting [7]), -1%; in assay [4] (setting [8]), -5%; in assay [4] (at 50.0 µM) it was -15.6%. Also, the growth inhibition is 10% in assay [5] (setting [7]); 8% in assay [5] (setting [8]); 75.2% (active) in assay [5] (at 50.0 µM); -9% in assay [6] (setting [7]); -3% in assay [6] (setting [8]); 77.8% (active) in assay [6] (at 50.0 µM).

(Values after PubChem BioAssay (NCI).)
